From PubChem BioAssay AID504834 (National Center for Advancing Translational Sciences (NCATS), 2011)
Hit rate of the full screen: of about 320,000 compounds, about 22,000 (6.9%) were called active. Roughly 27% stayed inconclusive and do not appear here. Calls come from the whole dose curve; as a rule, active = well fitted inhibition curve with a large enough effect; inconclusive = small, poorly fitted or top-dose-only effect, or another doubt; inactive = no such curve, though single readings can be large or run the other way. What follows is part of a selection rich in actives, with near analogues and random picks from the rest.

Assay: Primary qHTS for delayed death inhibitors of the malarial parasite plastid, 96 hour incubation
Settings: P. falciparum luciferase reporter growth; series mostly up to 28.7 µM; activity change, negative = inhibition: at the top concentration
Text: The goal of this screen is to discover new antimalarial compounds that act by inhibiting the development of the apicoplast in the malarial parasite Plasmodium falciparum. The biochemical processes that make this organelle essential for erythrocytic stage parasites are not well understood. However, antibiotics such as azithromycin and tetracycline, which target the apicoplast translational machinery, have a potent antimalarial effect.
We have developed a cell-based assay that measures parasite growth based on the expression of an integrated copy of a firefly luciferase reporter. To detect small molecules that cause this "delayed death" phenotype, erythrocytes infected with the luciferase-expressing parasites were incubated with compounds for either one or two generations, corresponding to 48 and 96 hours, respectively. Compounds that inhibit parasite growth in the second generation, but not the first, should be enriched in antimalarials that target the apicoplast. Growth inhibition is detected by a decrease in luciferase activity.
Assay Provider: David Fidock and Eric Ekland, Columbia University
Keywords: NIH Roadmap, MLPCN, MLI, MLSMR, qHTS, NCGC, qHTS, malaria, luciferase, viability
Four microliters of infected erythrocytes (2% hematocrit, 0.05% parasitemia final concentration) in culture medium were dispensed and the plates incubated for 96 hours at 37 C in 5% CO2. Two microliters of luciferase detection reagent was added and luminescence was detected by a ViewLux (PerkinElmer) reader.
% is set by controls: 0 for no effect and ±100 for the full control effect; potency is the fitted concentration of half-maximal effect.

Compound | activity change, negative = inhibition | Potency
COc1cccc(NC(=O)CSc2nccn(-c3ccc4c(c3)OCCO4)c2=O)c1 | 23% (inactive) | 
CCOC(=O)c1c(NC(=O)Cn2nc(C(F)(F)F)cc2C)sc2c1CCC2 | 31.5% (inactive) | 
NS(=O)(=O)c1ccc2nc(NC(=O)C3=COCCO3)sc2c1 | 6.79% (inactive) | 
O=C(O)CC1(CC(=O)Nc2cccc(C(F)(F)F)c2)CCCC1 | 24.4% (inactive) | 
COc1ccccc1CNC(=O)COC(=O)CNS(=O)(=O)c1ccc(NC(C)=O)cc1 | -14.5% (inactive) | 
COCCOCCn1cnc2ccccc21 | -7.76% (inactive) | 
Cc1ccc(CNC(=O)c2cccc3c2C(=O)c2ccc(N4CCC(C)CC4)cc2S3(=O)=O)cc1 | 3.93% (inactive) | 
O=S(=O)(c1cccc(Cn2nnc(-c3ccc(F)cc3)n2)c1)N1CCOCC1 | -12.7% (inactive) | 
COc1ccc(S(=O)(=O)N2CCN(C(=O)N(C)C)C2C)cc1 (configuration not stated) | 27.7% (inactive) | 
COc1ccc(NC(=O)CCNC(=O)Cn2cnc3sc4c(c3c2=O)CCCC4)cc1OC | 14.1% (inactive) | 
Cc1ccc2[nH]c(=O)c(CN(C)S(=O)(=O)c3cccc4nonc34)cc2c1 | -24.7% (inactive) | 
COc1cccc(NC(=O)NCCN2CCCCC2)c1 | -37% (inactive) | 
NNC(=O)c1ccc(COCC(F)(F)C(F)F)cc1 | -23.4% (inactive) | 
COC(=O)[C@H](CC(C)C)NC(=O)N1CCCCC1C (some centres not stated) | -9.64% (inactive) | 
Cc1ccc(NC(=S)N/N=C2/CCCc3c(C)cc(C)cc32)cc1 | -20.2% (inactive) | 
COc1ccc(CCNCc2c(-c3ccccc3)n(C)c3ccccc23)cc1 |  | 10.4 µM (active)
CCOc1ccc(N(CC(=O)NCCOc2ccccc2OC)S(=O)(=O)c2ccccc2)cc1 | 0.187% (inactive) | 
Cc1ccc(NC(=O)CCN2CCc3ccccc3C2)cc1 | -12.6% (inactive) | 
COc1ccc(CN(C)C(=O)c2cc(-c3ccc(C)cc3C)nc3ccccc23)c(OC)c1OC |  | 13.1 µM (active)
Cc1nn(CC(=O)NCC2CCCO2)c(=O)c2cc3ccccc3n12 (configuration not stated) | -29.6% (inactive) | 
Nc1nc(NCc2ccccc2)n(-c2ccccc2)n1 | 10.3% (inactive) | 
Cc1ccc(OCc2nnc(SC3CCc4ccccc4C3=O)n2C)cc1 (configuration not stated) |  | 13.1 µM (active)

Compound | activity change, negative = inhibition | Potency
CC1(C)CCc2nc(SCc3ccccc3)c(C#N)cc2C1 |  | 6.57 µM (active)
COc1ccccc1Cn1c(=S)[nH]c2cc(C(=O)N3CCN(C)CC3)ccc2c1=O | 0% (inactive) | 
NC(=O)c1c(NC(=O)CSc2nc(N)cc(=O)[nH]2)sc2c1CCCC2 | -0.481% (inactive) | 
CC(=O)NC(CC(=O)Nc1cccc(S(=O)(=O)N2CCCC2)c1)c1ccccc1 (configuration not stated) | -13.5% (inactive) | 
O=C(NC1CC1)c1cccc(Br)c1 | -3.65% (inactive) | 
CCNC(=O)N1CCN(S(=O)(=O)c2ccc3c(c2)OCCCO3)CC1 | -9.41% (inactive) | 
Cc1ccc(S(=O)(=O)N2CCOCC2)cc1NC(=O)COC(=O)c1cnccn1 | 29.9% (inactive) | 
Cc1cc(C)nc(SCc2ccccc2C#N)n1 | 103% (inactive) | 
CN(C)c1ccc(Nc2c3c4c(cccc4n(C)c2=O)C(=O)c2ccccc2-3)cc1 |  | 5.22 µM (active)
CCC(=O)N1CCc2cc(S(=O)(=O)CCC(=O)N3CCN(c4ccccc4F)CC3)ccc21 | 29.7% (inactive) | 
COc1ccc(S(=O)(=O)NC(C)c2ccccc2)cc1C(=O)N1CCCCC1 (configuration not stated) | 25.7% (inactive) | 
O=C1CCN(Cc2ccc([N+](=O)[O-])cc2)CCN1[C@H](CO)Cc1ccccc1 | 3% (inactive) | 
O=C(c1ccc2nc(N3CCOCC3)sc2c1)N1CCN(c2ccc(Cl)cc2)CC1 | 33.2% (inactive) | 
O=c1cc(CO)oc(CN2CCC(Cc3ccccc3)CC2)c1O | -8.24% (inactive) | 
O=C(NCc1ccncc1)C1CCCN(S(=O)(=O)c2ccc(Br)cc2)C1 (configuration not stated) | 19.8% (inactive) | 
NS(=O)(=O)c1ccccc1NC(=O)c1c(O)c2ccccc2[nH]c1=O | -8.08% (inactive) | 
Cc1nn(Cc2ccccc2Cl)c(Cl)c1C(=O)OC(C(=O)NC(N)=O)C(C)C (configuration not stated) |  | 13.1 µM (active)
O=C1c2ccccc2C(=O)N1c1cccc2ccccc12 | 10.7% (inactive) | 
O=C(NCCN1CCN(C(=O)c2cccc([N+](=O)[O-])c2)CC1)C(=O)NCc1ccc(Cl)cc1 | -0.891% (inactive) | 
CC(CN1CCCCC1)c1ccccc1 (configuration not stated) | 8.4% (inactive) | 
Cc1ccc(C(=O)N2CCC(n3nccc3NC(=O)Nc3cccc(F)c3)CC2)cn1 | 0% (inactive) | 
CC(=O)NCCC(=O)Nc1cc(S(=O)(=O)N2CCCCC2)ccc1Oc1cccc(C)c1 | 2.09% (inactive) | 

Compound | activity change, negative = inhibition | Potency
O=C(COC(=O)c1ccc(S(=O)(=O)Nc2ccccc2)cc1)NCC1CCCO1 (configuration not stated) | 0% (inactive) | 
COc1ccccc1-c1nnc(SCC(=O)Nc2cc(C)on2)o1 |  | 13.1 µM (active)
O=C(Nc1ccc(NC(=O)c2ccc3c(c2)OCO3)cc1)c1cccc(Cl)c1 | -12.7% (inactive) | 
CCCn1c(N)c(C(=O)CSc2nc3ccccc3c(=O)n2-c2ccc(OC)cc2)c(=O)[nH]c1=O | 76.7% (inactive) | 
Cc1csc2nc(O)c(C(=O)NCCN3CCOCC3)c(=O)n12 | 12% (inactive) | 
O=C(Nc1ccc(Cl)cc1)N1CCc2[nH]c3ccccc3c2C1 | 0% (inactive) | 
O=C(Nc1ccn(Cc2ccc(F)cc2)n1)c1ccncc1 |  | 9.28 µM (active)
O=C(CSC1=Nc2ccccc2C2=NC(c3ccccc3)C(=O)N12)NCC1CCCO1 (configuration not stated) |  | 7.38 µM (active)
COc1ccc(C(=O)NC(C)CCc2ccccc2)c(OC)c1 (configuration not stated) | -22.5% (inactive) | 
CCOC(=O)C1CCN(S(=O)(=O)c2ccc3c(c2)N(C)C(=O)CC(=O)N3C)CC1 | -18.2% (inactive) | 
COc1cc(C(C)=O)ccc1OC(C)C(=O)Nc1ccc(S(=O)(=O)N2CCCC2)cc1 (configuration not stated) | 2.7% (inactive) | 
CCN(CC(=O)Nc1c(F)cccc1F)C(=O)c1ccc(S(=O)(=O)N2CCCCC2)cc1 | -2.32% (inactive) | 
CC(NC(=O)c1ccccc1F)c1cccc2ccccc12 (configuration not stated) | 43% (inactive) | 
Cc1ccc(S(=O)(=O)N2CCC(C(=O)NCC3CCCO3)CC2)cc1 (configuration not stated) | -25.5% (inactive) | 
COc1ccc(C)cc1NC(=O)NCCCCc1ccccc1 | -10.7% (inactive) | 
CCOc1ccc2c(c1)C(c1ccc(C)cc1)=NNC(c1ccc(C)cc1)=N2 | -7.17% (inactive) | 
CC(=O)N1CCN(C(=O)C2(NC(=O)Nc3ccc(C)cc3)CCCCC2)CC1 | 363% (inactive) | 
CCc1nn(CC(=O)N2CCN(CC)CC2)c(=O)c2cccn12 | 40.8% (inactive) | 
Cc1ccc(-c2ccc(=O)n(Cc3ccc(F)cc3Cl)n2)cc1 | 1.04% (inactive) | 
CC(C)N(C(=O)c1ccc(-c2ccccc2F)cc1)C(C)C |  | 4.65 µM (active)
Cn1cc(CNC(=O)c2ccc(OC3CCN(Cc4ccccn4)CC3)cc2)cn1 | 3.47% (inactive) | 
COc1cccc(N(CC(=O)NC2CCCC2)C(=O)Cn2nnc(-c3ccc(C)cc3)n2)c1 | 13.2% (inactive) | 

Compound | activity change, negative = inhibition | Potency
COc1cccc(Nc2nnc(SCC(=O)N3CC(=O)Nc4ccccc43)s2)c1 |  | 4.65 µM (active)
C/C(=N\NC(N)=S)c1cccnc1 | 22.1% (inactive) | 
Cc1cccc(C)c1OC(=O)CSc1nnc(-c2ccccc2)o1 | -10.3% (inactive) | 
Cc1nn2c(NCCN(C)C)c3c(nc2c1-c1ccccc1)CCC3 |  | 11.7 µM (active)
O=c1c2cc(Br)ccc2nc(-c2cccc(Cl)c2)n1O | 23.5% (inactive) | 
O=C(NC1C2CC3CC(C2)CC1C3)c1ccc(N2CCNCC2)c([N+](=O)[O-])c1 (configuration not stated) | 12.4% (inactive) | 
COc1ccc(NC(=O)c2cccc(Cl)c2)c[n+]1[O-] | 43.4% (inactive) | 
O=C(NCc1ccco1)c1ccc(CS(=O)(=O)Cc2ccc(F)cc2)o1 |  | 8.28 µM (active)
C/C(=N\NC(=O)Cc1ccccc1[N+](=O)[O-])c1cccnc1 | -21.8% (inactive) | 
CC(=O)OC(C(=O)NCCc1ccccc1)c1cccnc1 (configuration not stated) | 20.2% (inactive) | 
Cc1cc(OCCCCOc2ccc(C#N)cc2)ccc1[N+](=O)[O-] | 12.6% (inactive) | 
CC1CC(C)(C)n2c(O)c(N=NC(N)=S)c3cccc1c32 (configuration not stated) | 11.4% (inactive) | 
CCOc1ccc(CNC(=O)CCC(=O)N2CCSc3ccccc32)cc1 | -23.6% (inactive) | 
COCCNC(=O)NC(=O)COC(=O)C1(c2ccc(Cl)cc2)CC1 | 23.1% (inactive) | 
O=C(Cn1nnc2ccccc2c1=O)NCc1ccc(Cl)cc1 | 81.2% (inactive) | 
CCCc1cc(C(=O)Nc2ccc(Cl)cn2)cs1 | -17.8% (inactive) | 
O=C(Nc1ccc(F)cc1)c1ccc(S(=O)(=O)NCc2cccnc2)cc1 | 6.72% (inactive) | 
CC1(c2ccc(Cl)cc2)NC(=O)N(CC(=O)c2ccc3c(c2)OCO3)C1=O (configuration not stated) | 43.1% (inactive) | 
Cc1ccc(C)c2[nH]c(=O)c(CN(Cc3cccnc3)C(=S)NCc3ccco3)cc12 |  | 3.7 µM (active)
O=C(Nn1cnc2ccccc2c1=O)c1ccccc1 | 12.2% (inactive) | 
COc1cc(OC)cc(C(=O)NNC(=O)CNC(=O)c2ccc(Br)o2)c1 | 12.7% (inactive) | 
COc1cccc(N2C(=O)C3CCCN3C2c2ccc(F)cc2)c1 (configuration not stated) |  | 10.4 µM (active)

Compound | activity change, negative = inhibition | Potency
CCc1c(C)c2ccc(OC3CCCCC3=O)cc2oc1=O (configuration not stated) | 101% (inactive) | 
COc1ccc(C(=O)N(Cc2ccccc2)c2ccc(C)cc2)cc1S(=O)(=O)N1CCOCC1 | -68.2% (inactive) | 
CCOc1ccc(S(=O)(=O)N2CCCCC2)cc1NC(=O)CN1CCCC1c1cccs1 (configuration not stated) |  | 4.65 µM (active)
O=C(Cc1ccc(-n2c(=O)[nH]c3ccccc3c2=O)cc1)N1CCN(c2cccc(Cl)c2)CC1 | 6.21% (inactive) | 
O=Cc1cn(Cc2ccccc2)nc1-c1cccnc1 | 10.1% (inactive) | 
COc1ccc(-n2c(O)c(C=NCC(c3ccco3)N3CCCC3)c3ccccc3c2=O)cc1OC (configuration not stated) |  | 10.4 µM (active)
S=C1Nc2cc(Cl)ccc2Sc2ccccc21 | 16.5% (inactive) | 
Cc1ccc(-n2cnc3ncnc(-c4ccccc4)c32)cc1 | 35% (inactive) | 
CN1CCN(Cc2ccccc2C(F)(F)F)CC1 | -13.6% (inactive) | 
O=c1onc(-c2c(F)cccc2F)n1-c1ccccc1Cl | -7.75% (inactive) | 
Cc1cc(C(=O)OCC(=O)Nc2nccs2)c2ccccc2n1 | 20.5% (inactive) | 
O=C(c1ccccc1)N1CCN(C(=O)N2CCCCC2)CC1 | 10.7% (inactive) | 
O=C(Nc1cccc(NC(=O)c2ccc(Br)cc2)c1)c1ccccc1 | 71.5% (inactive) | 
COCCNC(=O)CCCn1c(=O)c2ccccc2n(Cc2cccc([N+](=O)[O-])c2)c1=O | -27.3% (inactive) | 
CN1/C(=c2/s/c(=C3/C(=O)N(c4ccccc4)NC3=Nc3ccccc3)n(C)c2=O)C(C)(C)c2ccccc21 |  | 11.7 µM (active)
O=C(c1ccccc1)c1ccc(OCC(O)CN2CCCC2)cc1 (configuration not stated) | -1.41% (inactive) | 
O=S(=O)(NC1CC1)c1ccc(Cl)cc1 | 9.29% (inactive) | 
COc1cccc(CNS(=O)(=O)c2csc(C(N)=O)c2)c1 | -2.54% (inactive) | 
Cc1oc(-c2cccc(Cl)c2)[n+]([O-])c1C |  | 5.22 µM (active)
